Measured values as given in the antibiotic and cytotoxicity screens of Wong et al. (2023).
Out of some 39,000 compounds screened, about 3,300 (8.5%) were called active. Many of the other results were omitted from the sample, so actives are more common in it than they were.

Tested on: HepG2
Assay: cytotoxicity call (relative viability < 0.9)
Conditions: 10 µM

SMILES	cytotoxicity call
CN1CCN(C(=O)C[C@H]2C=C[C@@H](NC(=O)Cc3ccccn3)[C@@H](CO)O2)CC1	inactive
C=CCC[C@@H](Cc1ccc(F)cc1)C(=O)OC[C@@H](NC(=O)[C@@H](CC=C)CC(=O)N(CCO)Cc1ccccc1)C(C)(C)C	inactive
O=C(C[C@H]1CC[C@@H]2[C@H](COC[C@H](O)CN2C(=O)c2ccccc2F)O1)N1CCN(c2ccccc2)CC1	inactive
COc1ccccc1C(=O)Nc1ccc2c(c1)C(=O)N(C)[C@H]1CC[C@H](CC(=O)NCc3ccc(Cl)c(Cl)c3)O[C@@H]1CO2	active
CC(C)NC(=O)Nc1ccc2c(c1)C(=O)N([C@@H](C)CO)C[C@@H](C)[C@H](CN(C)S(=O)(=O)c1ccccc1)O2	inactive
Cc1ccc(S(=O)(=O)N2C[C@@H](O)COC[C@H]3O[C@H](CC(=O)NCc4ccc(C(F)(F)F)cc4)CC[C@@H]32)cc1	inactive
C[C@@H]1CN([C@H](C)CO)C(=O)Cc2cc(NC(=O)Nc3cccc4ccccc34)ccc2O[C@H]1CN(C)Cc1ccc(-c2ccccc2)cc1	inactive
O=C(NCCO[N+](=O)[O-])c1cccnc1 [listing 1 of 2 here]	inactive
CC(C)CC#Cc1ccc2c(c1)O[C@@H](CN(C)S(=O)(=O)c1cccc(F)c1)[C@H](C)CN([C@H](C)CO)S2(=O)=O	inactive
C[C@H]1CN([C@@H](C)CO)C(=O)CCCn2nncc2CO[C@@H]1CN(C)C(=O)CCCN(C)C	inactive
COc1ccc(S(=O)(=O)Nc2cccc3c2O[C@@H](CN(C)C(=O)Nc2c(C)noc2C)[C@H](C)CN([C@H](C)CO)C3=O)cc1	inactive
C[C@@H]1CN([C@H](C)CO)C(=O)Cc2cc(NS(=O)(=O)c3ccc(F)cc3)ccc2O[C@H]1CN(C)S(=O)(=O)c1ccc(F)cc1	inactive
COc1ccc(CN(C)C[C@H]2OCCCC[C@H](C)Oc3ccc(NS(=O)(=O)c4ccc(Cl)cc4)cc3C(=O)N([C@@H](C)CO)C[C@H]2C)cc1	inactive
C[C@@H]1CN([C@@H](C)CO)C(=O)c2cc(NS(=O)(=O)c3ccc(Cl)cc3)ccc2O[C@@H](C)CCCCO[C@H]1CN(C)S(=O)(=O)c1ccc(Cl)cc1	inactive
COc1cc(N2CCC(N3CCN(C)CC3)CC2)ccc1Nc1ncc(Cl)c(Nc2ccccc2S(=O)(=O)C(C)C)n1	active
COc1ccccc1CN(C)C[C@@H]1OCc2ccccc2-c2c(n(C)c3ccccc23)C(=O)N([C@H](C)CO)C[C@H]1C	inactive
COCCOC(=O)N1C(=O)[C@@]2(c3cc(C#CC4=CCCCC4)ccc31)[C@H](C(=O)N1CCc3cc(OC)c(OC)cc3C1)[C@H]1C(=O)O[C@H](c3ccccc3)[C@H](c3ccccc3)N1[C@@H]2c1ccc(O)cc1	inactive
COc1ccc2c3c(n(c2c1)C)[C@H](CO)N(C[C@]13CCN(CC1)Cc1ccccc1F)C(=O)Nc1ccc(cc1)F	inactive
C[C@H]1CN([C@@H](C)CO)C(=O)c2ccccc2-c2ccccc2CO[C@H]1CN(C)C(=O)Nc1ccc(-c2ccccc2)cc1	inactive
CC(C)CC#Cc1ccc2c(c1)O[C@@H](CN(C)C(=O)C1CCOCC1)[C@@H](C)CN([C@H](C)CO)S2(=O)=O	inactive
COc1ccc2c(c1)c(CC(=O)OCC(=O)O)c(C)n2C(=O)c1ccc(Cl)cc1	inactive
C[C@H]1CN([C@@H](C)CO)C(=O)c2cc(NC(=O)Nc3ccc(C(F)(F)F)cc3)ccc2O[C@H]1CN(C)C(=O)Nc1cccc2ccccc12	inactive

SMILES	cytotoxicity call
C[C@@H]1CN([C@H](C)CO)C(=O)CCCn2nncc2CO[C@@H]1CN(C)S(=O)(=O)c1ccc(Cl)cc1	inactive
Cc1ccc(S(=O)(=O)N(C)C[C@@H]2Oc3c(NS(=O)(=O)c4cn(C)cn4)cccc3C(=O)N([C@@H](C)CO)C[C@@H]2C)cc1	inactive
C[C@H](CO)N1C[C@H](C)[C@H](CN(C)C(=O)CCC(F)(F)F)OCCCC[C@H](C)Oc2ccc(NC(=O)Cc3ccccc3)cc2C1=O	inactive
C[C@@H]1CCCCO[C@H](CN(C)C(=O)Nc2ccc(F)cc2)[C@H](C)CN([C@@H](C)CO)C(=O)c2cc(NC(=O)Nc3ccc4c(c3)OCO4)ccc2O1	inactive
Cc1noc(C)c1NC(=O)Nc1ccc2c(c1)C(=O)N([C@@H](C)CO)C[C@@H](C)[C@H](CN(C)S(C)(=O)=O)O2	inactive
CC(C)NC(=O)N(C)C[C@H]1Oc2ccc(NC(=O)C3CCCCC3)cc2CC(=O)N([C@@H](C)CO)C[C@H]1C	inactive
O=C(CCCCCCC(=O)Nc1ccc([C@H]2O[C@@H](CSc3ccccc3)C[C@H](c3ccccc3)O2)cc1)NO	inactive
C[C@@H]1CCCCO[C@H](CN(C)Cc2ccc(C(F)(F)F)cc2)[C@H](C)CN([C@H](C)CO)C(=O)c2cc(NS(=O)(=O)c3ccc(Cl)cc3)ccc2O1	active
C[C@@H]1CN([C@H](C)CO)C(=O)Cc2cc(NS(=O)(=O)c3ccc(F)cc3)ccc2O[C@H]1CN(C)Cc1ccc(-c2ccccc2)cc1	active
C[C@@H]1CCCCO[C@@H](CN(C)C(=O)C2CCCCC2)[C@@H](C)CN([C@@H](C)CO)C(=O)c2cc(NS(=O)(=O)c3ccc(Cl)cc3)ccc2O1	inactive
C[C@@H]1CN([C@@H](C)CO)C(=O)c2cc(NS(=O)(=O)c3ccc(F)cc3)ccc2O[C@H]1CN(C)Cc1ccc(Cl)c(Cl)c1	inactive
C[C@@H]1CN([C@H](C)CO)C(=O)c2cccc(NS(=O)(=O)c3cccs3)c2O[C@@H]1CN(C)Cc1ccc(-c2ccccc2)cc1	inactive
O=C(NCCO[N+](=O)[O-])c1cccnc1 [listing 2 of 2 here]	active
COc1ccc(NC(=O)Nc2ccc3c(c2)CC(=O)N([C@H](C)CO)C[C@H](C)[C@@H](CN(C)Cc2ccc(C(=O)Nc4ccccc4N)cc2)O3)cc1	inactive
C=CC[C@@H](CC(=O)N(CCO)Cc1ccccc1)C(=O)N[C@@H](COC(=O)[C@@H](CC=C)CC(=O)OC(C)(C)C)Cc1c[nH]c2ccccc12	inactive
C[C@@H]1CCCCO[C@@H](CN(C)Cc2ccc(C(F)(F)F)cc2)[C@H](C)CN([C@@H](C)CO)C(=O)c2cc(NC(=O)Nc3ccccc3)ccc2O1	inactive
COc1ccc(NC(=O)Nc2ccc3c(c2)CC(=O)N([C@H](C)CO)C[C@H](C)[C@H](CN(C)CC2CCCCC2)O3)cc1	inactive
CC1(C)C=Cc2c(c3c(c4c(=O)c(-c5ccc(O)cc5)coc24)OC(C)(C)CC3)O1	inactive
C[C@H]1CCCCO[C@@H](CN(C)CC2CCCCC2)[C@@H](C)CN([C@@H](C)CO)C(=O)c2cc(NS(=O)(=O)c3ccc(Cl)cc3)ccc2O1	inactive
CN1CCN(C(=O)C[C@H]2CC[C@@H]3[C@@H](COc4ccc(NC(=O)c5cccs5)cc4C(=O)N3C)O2)CC1	inactive
C[C@@H]1CN([C@H](C)CO)C(=O)c2cc(NC(=O)C3CCCCC3)ccc2O[C@@H](C)CCCCO[C@@H]1CN(C)CC1CCCCC1	active
C[C@@H]1CCCCO[C@H](CN(C)Cc2ccccc2)[C@H](C)CN([C@H](C)CO)C(=O)c2cc(NC(=O)Nc3ccc(F)cc3)ccc2O1	inactive

SMILES	cytotoxicity call
C[C@@H]1CN([C@H](C)CO)C(=O)c2cccc(NC(=O)NC3CCCCC3)c2O[C@H]1CN(C)S(=O)(=O)c1cn(C)cn1	inactive
C[C@@H]1CN([C@H](C)CO)C(=O)c2cc(NC(=O)Nc3ccc(C(F)(F)F)cc3)ccc2O[C@@H](C)CCCCO[C@@H]1CN(C)Cc1ccncc1	active
COc1ccc(C=Cc2cc(O)cc(O[C@@H]3O[C@H](CO)[C@@H](O)[C@H](O)[C@H]3O)c2)cc1	inactive
COc1ccc(S(=O)(=O)Nc2ccc3c(c2)CC(=O)N([C@@H](C)CO)C[C@H](C)[C@H](CN(C)Cc2ccc(Cl)c(Cl)c2)O3)cc1	active
Cc1n[nH]c(C)c1S(=O)(=O)N1CCCC1	inactive
C=CCOC(=O)[C@@H]1[C@@H]2C=C[C@]3(O2)[C@H](C(=O)N(CC=C)Cc2ccccc2)N(c2cccc(Cl)c2CO)C(=O)[C@@H]13	inactive
C[C@@H]1CN([C@H](C)CO)C(=O)c2cccc(NC(=O)Nc3ccccc3)c2O[C@H]1CN(C)Cc1ccc(Cl)c(Cl)c1	inactive
CN1C(=O)c2cc(NC(=O)C3CCOCC3)ccc2OC[C@@H]2O[C@@H](CC(=O)NCc3ccc4c(c3)OCO4)CC[C@H]21	inactive
COc1ccc(S(=O)(=O)N(C)C[C@H]2Oc3c(NS(=O)(=O)c4ccccc4)cccc3C(=O)N([C@H](C)CO)C[C@H]2C)cc1	inactive
O=C(CCCCCCC(=O)Nc1ccccc1)NO	active
COc1ccc(NC(=O)N(C)C[C@@H]2Oc3cc(Br)ccc3S(=O)(=O)N([C@H](C)CO)C[C@H]2C)cc1	inactive
COCCNC(=O)C[C@@H]1CC[C@@H]2[C@H](COc3ccc(NS(=O)(=O)c4ccc(Cl)cc4)cc3C(=O)N2C)O1	inactive
COc1ccc(S(=O)(=O)N(C)C[C@H]2Oc3c(NC(=O)Nc4cccc5ccccc45)cccc3C(=O)N([C@H](C)CO)C[C@H]2C)cc1	inactive
C[C@@H]1CN([C@H](C)CO)C(=O)c2cc(NC(=O)Cc3ccccc3)ccc2O[C@@H](C)CCCCO[C@@H]1CN(C)S(=O)(=O)c1ccc(Cl)cc1	inactive
C[C@@H]1CN([C@H](C)CO)S(=O)(=O)c2ccc(-c3cncnc3)cc2O[C@@H]1CN(C)C(=O)Cc1cccnc1	inactive
C[C@@H]1CN([C@H](C)CO)C(=O)c2cccc(NC(=O)Nc3ccc(F)cc3)c2O[C@@H]1CN(C)S(=O)(=O)c1cn(C)cn1	inactive
C[C@@H]1CN([C@H](C)CO)C(=O)c2cc(NC(=O)Nc3ccccc3)ccc2O[C@@H]1CN(C)S(=O)(=O)c1cn(C)cn1	inactive
C[C@@H]1CN([C@H](C)CO)S(=O)(=O)c2ccc(C#Cc3ccncc3)cc2O[C@@H]1CN(C)C(=O)c1ccncc1	active
NCC[C@H]1CC[C@@H](NC(=O)C2CCCC2)[C@@H](CO)O1	inactive
Cc1noc(C)c1NC(=O)N(C)C[C@H]1OCCCC[C@@H](C)Oc2ccc(NS(=O)(=O)c3cccs3)cc2C(=O)N([C@@H](C)CO)C[C@@H]1C	inactive
CC(C)NC(=O)N(C)C[C@H]1OCCCC[C@H](C)Oc2ccc(NC(=O)Nc3ccc(C(F)(F)F)cc3)cc2C(=O)N([C@H](C)CO)C[C@@H]1C	inactive
COc1ccc(NC(=O)Nc2ccc3c(c2)C(=O)N([C@H](C)CO)C[C@@H](C)[C@H](CN(C)S(=O)(=O)c2ccc(OC)cc2)OCCCC[C@@H](C)O3)cc1	active
